Hits are enriched below; roughly 9.7% of the tested compounds scored in any of these assays.
M1 antagonist: antagonists of rat M1 muscarinic receptor | Muscarinic acetylcholine receptor M1 (Rattus norvegicus), P08482 | CHO-M1 cells, Fluo-4 calcium, ACh EC80 antagonist mode; hits give low values | B-score at 10 µM | hit rate 3.4% among 64,000;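 active means calcium fluorescence response, raw or row-and-column corrected B-score, differing from the plate sample mean either way at a set confidence level, mostly lower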
WNV protease inh: inhibitors of WNV NS2B-NS3 protease, primary screen, biochemical, fluorogenic substrate; Genome polyprotein (West Nile virus), P06935; fluorogenic substrate Ex360/Em465; hits give low values; z-score (no concentration beside the values); hit rate 0.18% among 65,000; AID 577, 2007; in the data active means z-score below about -3
Target sequence (P06935 1371-1501 limits assumed): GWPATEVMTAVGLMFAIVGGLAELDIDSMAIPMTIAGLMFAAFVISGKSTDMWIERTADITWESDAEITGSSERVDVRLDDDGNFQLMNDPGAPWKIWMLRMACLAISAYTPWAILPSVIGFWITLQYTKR
Target sequence (P06935 1502-1679 limits assumed): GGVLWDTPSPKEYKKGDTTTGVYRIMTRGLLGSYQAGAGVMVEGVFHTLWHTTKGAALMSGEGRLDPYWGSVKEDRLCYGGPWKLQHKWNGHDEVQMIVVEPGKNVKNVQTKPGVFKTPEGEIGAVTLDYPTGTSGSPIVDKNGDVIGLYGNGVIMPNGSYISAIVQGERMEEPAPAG
M1 ag: M1 muscarinic receptor agonists, primary screen, CHO-M1 cells, Fluo-4 calcium, agonist mode; Muscarinic acetylcholine receptor M1; hit rate 3% among 64,000; AID 626, 2007; Fluo-4 calcium fluorescence; hits give high values; B-score at 10 µM;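 active means fluorescence rise, raw or as B-score row- and column-corrected plate score, outside the 99.7% band of its plate's samples, either direction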
Autofluor 339: intrinsic fluorescence of library compounds, ex339/em460 – biochemical, MLSMR library, data from DPM-DC assay, artefact control, profiling panel; compound autofluorescence, ex339/em460 nm, NADH buffer; hits give high values; 1 = no-compound wells, NADH background; fluorescence fold increase at 10 µM; hit rate 5.5% among 65,000; AID 709, 2007;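 active means at 10 µM, mean starting fluorescence two-fold or more over control wells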;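 further: signal is the first read of a kinetic run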
BAP1 block: inhibitors of BAP1 deubiquitinase, primary screen, biochemical, Ub-AMC fluorescence, kinetic; calls only at 20 µM; recombinant BAP1, Ub-AMC hydrolysis fluorescence kinetic; hits give low values; hit rate 0.48% among 72,000;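 active means activity remaining at or below 50% of control, provided the compound also passes the data quality filters; inactive means the rest, including low values that fail the filters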;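 further: 100% = DMSO wells rate and 0% = substrate alone blank rate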
A340 absorber: compound light absorbance at 340 nm, profiling panel, artefact control, biochemical, MLSMR library, data from PS, PMK, MK assays; compound absorbance at 340 nm, fold over control; fold change at 10 µM; 65,000 tested, under 10 active;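 active means at 10 µM dose, initial 340 nm absorbance at least 2 fold that of control wells; inactive means change under 2 fold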;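 further: initial absorbance extrapolated from kinetic A340 decline of NADH oxidation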
M1 ag confirm: rat M1 muscarinic receptor agonists, confirmation, CHO-M1 cells, Fluo-4 calcium, duplicate retest; shares compounds with M1 ag; hit rate 19% among 1,700; Fluo-4 calcium fluorescence, agonist mode; actives lie on both sides; fluorescence change (max-min) at 10 µM; AID 1488, 2009;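 active means fluorescence change differs from the solvent-only DMSO control mean at a set confidence level in both duplicate runs; inconclusive means differs from solvent-only control mean in just one of two runs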;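 further: an EC20 dose of acetylcholine follows compound addition during the same imaging run; raw fluorescence intensity difference in instrument units with no normalization to controls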
M4 agonist ctr: agonist activity at rat M4 receptor, confirmation, counter-screen for M1 allosteric modulator project, cell-based, agonist mode; shares compounds with M1 ag; CHO M4/Gqi5 cells, Fluo-4 calcium fluorescence; actives lie on both sides; fluorescence change (max-min) at 10 µM; hit rate 9% among 1,700;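 active means fluorescence change differing from the plate's solvent-only control wells at 99.7% confidence in both duplicates, whether higher or lower; inconclusive means differs from solvent controls in only one of two duplicates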
Active calls of the source: *; i = inactive; ? = inconclusive; . = not tested or not shown.

SMILES	M1 antagonist	WNV protease inh	M1 ag	Autofluor 339	BAP1 block	A340 absorber	M1 ag confirm	M4 agonist ctr
COc1ccccc1-c1csc(NC(=O)c2cccs2)n1	.	.	.	.	i	.	.	.
CC(=O)c1cccc(NC(=O)C2CCCN(S(=O)(=O)c3cccc4cccnc34)C2)c1 (stereo not given)	-0.016	-0.58	6.6*	1.1	i	1	-26*	?
CCOC(=O)C1CCCN(C(=O)Cn2cccc2C(=O)c2ccccc2)C1 (stereo not given)	0.45	0.15	-2.6*	1	i	1	?	-36
COc1cc(NC(=O)c2ccc(C)cc2)c(OC)cc1NC(=O)CN1CCOCC1	-0.34	-0.09	0.036	1.1	i	1.1	.	.
CSc1nc2[nH]c3c(c2c2nncn12)CC(C)(C)OC3	-0.006	-0.59	-0.31	1	i	1.1	.	.
CC1CCc2cc(F)ccc2N1C(=O)Nc1cccc(Cl)c1 (stereo not given)	.	.	.	.	i	.	.	.
O=C1c2ccc([N+](=O)[O-])cc2C(=O)N1CC1CCCO1 (stereo not given)	.	.	.	.	i	.	.	.
COc1ccc(NC(=O)C2CCCN(S(=O)(=O)c3cccc4cccnc34)C2)c(OC)c1 (stereo not given)	-0.22	-1.2	3.1*	1.1	i	1.1	-32*	?
O=c1c2[nH]c3ccccc3c2ncn1CCN1CCOCC1	-0.13	-1.2	-0.5	1.1	i	1	.	.
Cc1cc(N2CCN(S(=O)(=O)c3ccc(Cl)cc3)CC2)c2ccccc2n1	-7.4*	-0.65	5.2*	0.96	.	1	-10	-16
O=C1CCSc2cccc3cccc(c23)N1	-1.2	0.11	0.3	1.1	i	1	.	.
CCOC(=O)C1CCN(C(=O)c2cc3c(-c4ccc(OC)c(OC)c4)nn(C)c3s2)CC1	-0.48	0.41	2.3*	1.4	i	1.1	-23	-32
COc1ccc(-c2cc(-c3ccc(F)cc3)nc(N3CCN(C)CC3)n2)cc1	0.42	0.08	-0.77	1.3	.	1	.	.
Cn1c(CN2CCCCC2)nc2cc(NC(=O)c3ccc(F)cc3)ccc21	-0.96	0.6	0.089	1.1	i	1	.	.
O=C(CCc1nc2ccccc2c(=O)[nH]1)N1CCN(C/C=C/c2ccccc2)CC1	-0.84	0.37	9.4*	1.1	i	1	31	-25
O=C(O)CCC(=O)Nc1cccc(NC(=O)c2ccc(Br)cc2)c1	.	.	.	.	i	.	.	.
COC(=O)c1ccc(/C(O)=C(\C#N)c2nc3ccccc3s2)cc1	-2.4*	1.1	2.7*	1	i	1.1	28	-1.3
Cc1ccc2c(C)nc(Nc3nc(CSc4nnnn4-c4ccccc4)cc(=O)[nH]3)nc2c1	-0.6	-0.35	8.6*	1	i	1	-13	-19
COC(=O)c1ccc(-c2sc3nc(N4CCOCC4)c4c(c3c2N)CCCC4)o1	-0.17	0.5	5.5*	2.5*	.	1	4.5	-10
N#CC(C(=O)NC1CCCCC1)c1nc2ccccc2nc1N1CCN(c2ccc(F)cc2)CC1 (stereo not given)	-0.91	1.1	14*	1.2	i	1	241*	?
Cc1ccc(Cn2nnc3c(=O)[nH]c(C4CCN(S(=O)(=O)c5ccc(F)cc5)CC4)nc32)cc1	0.59	0.69	-0.84	1	.	1	.	.
CCn1c(SCC(=O)Nc2cc(C)ccc2C)nc2c(c1=O)SC(C)C2 (stereo not given)	0.45	-0.25	1.3*	1	i	1	-17	?
CCOC(=O)C1CCCN(C(=O)c2cc(Nc3ccc(OC)c(OC)c3)nc3ccccc23)C1 (stereo not given)	-0.82	-0.41	8.3*	1.1	i	1.1	-19	?
O=C1c2ccccc2C(=O)N1SC1CCCCC1	-0.76	0.11	6.4*	1	i	1	?	-43
Cc1ccc(CSc2nc3c(c(=O)[nH]2)CCC3)cc1	0.68	-0.98	2.3*	1.1	i	1.1	28	-5.3
SMILES	M1 antagonist	WNV protease inh	M1 ag	Autofluor 339	BAP1 block	A340 absorber	M1 ag confirm	M4 agonist ctr
CCn1c2ccccc2c2nnc(SCC(=O)c3ccccc3)nc21	.	-0.55	.	1.1	i	1.1	.	.
COc1ccc(C2C3=C(CC(C)(C)CC3=O)Nc3ccccc3N2C(=O)c2ccc(Br)cc2)cc1 (stereo not given)	.	.	.	.	i	.	.	.
CCOC(=O)C1CCCN(c2ncnc3c2oc2ccccc23)C1 (stereo not given)	-3.3*	0.69	4.2*	1.2	i	1.1	5.8	-44
O=C(CSc1n[nH]c(-c2ccccc2O)n1)N1CCCc2ccccc21	1.2	0.63	11*	1.1	i	1	?	-48
CCCC(=O)Nc1nc(-c2ccc3c(c2)OCCO3)cs1	-0.14	0.17	3.2*	1.1	i	1	10	-14
Cc1ccc(-n2c(SCC(=O)Nc3ccc4c(c3)OCCO4)nnc2-c2ccco2)cc1	-0.35	0.63	-0.43	1.1	i	1	.	.
CCOc1cc2[nH]c(=O)n(CC3CCC(C(=O)NCCC(C)C)CC3)c(=O)c2cc1OCC (stereo not given)	0.13	1.1	0.32	1.4	.	1.1	.	.
CN1CC=C2C(C#N)=C(N)C(C#N)(C#N)C(CCc3ccccc3)C2C1 (stereo not given)	-1.1	-0.61	18*	2*	i	1	91*	37
COc1ccc2oc(=N)c(C(=O)Nc3ccccc3)cc2c1	-2.2	-1.1	0.85	1.2	i	0.98	.	.
Nc1nc(-c2nc3ccccc3[nH]2)cs1	0.24	1.4	-0.23	1.1	i	1.1	.	.
COc1ccc(CCNC(=O)c2ccccc2NC(=O)c2ccco2)cc1OC	-0.14	-1.1	4*	1.1	i	1	?	-77*
Cc1ccc(Cl)cc1N1CCN(C(=O)C2CCN(S(=O)(=O)c3cccnc3)CC2)CC1	-0.25	-0.85	0.91	1.1	i	1.1	.	.
CCOC(=O)C1CCCN(C(=O)c2cc(Cl)ccc2Cl)C1 (stereo not given)	1.6	0.08	5.5*	1.1	i	0.98	11	-76*
O=C(Nc1nnc(C2CC2)o1)c1ccc(S(=O)(=O)N2CCCc3ccccc32)cc1	0.16	1.3	-0.013	0.98	i	1.1	.	.
CCn1c(CSc2nccn2C)nc2cc(C(=O)O)ccc21	0.22	0.41	7.2*	1.3	i	1	11	-38
O=c1[nH]c(C=Cc2ccccc2)c([N+](=O)[O-])c(=O)[nH]1	.	.	.	.	i	.	.	.
